# Reference: article PMC13494018
# A number with no mark means an inactive call. No rule for the calls is given here.
# Molecular target: VTCN1, Q7Z7D3
# Sequence (Q7Z7D3 whole entry): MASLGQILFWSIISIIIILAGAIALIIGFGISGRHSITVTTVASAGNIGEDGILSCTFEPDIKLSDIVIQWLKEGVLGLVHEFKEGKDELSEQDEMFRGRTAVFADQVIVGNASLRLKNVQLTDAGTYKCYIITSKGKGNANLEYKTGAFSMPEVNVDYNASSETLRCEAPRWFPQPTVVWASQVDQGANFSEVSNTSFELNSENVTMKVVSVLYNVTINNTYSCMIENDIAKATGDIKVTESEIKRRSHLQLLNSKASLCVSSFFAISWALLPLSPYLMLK
row,Binder,binding in a display sort
1,d4r5_design_ppi_48_dldesign_0_cycle0_af2pred (protein) KAEELFKKGLELVKEGIESEDKEKGKELVKKGSVLFREGLLEKYSEEPASEVVKIAQKIHEEWEKLLEEEFKKK,not found
2,d4r5_design_ppi_186_dldesign_0_cycle1_af2pred (protein) VEEVKEKAEEVLKKATEAMKAAKTVEEVRKIRREGHKELRKLGEEGTPESKEIAYKYIEKLNEAAADAISKLL,not found
3,d4r5_design_ppi_312_dldesign_0_cycle1_af2pred (protein) DFEEAKKKAEEALKKLEELAKELGEEGKKLYEYAKKKFEKYSDDAASVEAAYYIIKGAYKKAEELLKEKKEKKKKEE,not found
4,d4r5_design_ppi_147_dldesign_0_cycle1_af2pred (protein) SVQERARLAAKATRAAHKAKVAAKKIIELGGDKEKAKKLAKEAEKALEKAEEAMADPSKLEELKKATEEAEKLAKEALKEYEKLLA,not found
5,d4r5_design_ppi_251_dldesign_0_cycle1_af2pred (protein) MEKLKEIEEAAKKKLEEGAKKGEEAFKKAITEANLLAASDPEYSKEARAAVKKLAKEKKKELEEKKKKEEEEKKLK,not found
6,d4r5_design_ppi_196_dldesign_0_cycle0_af2pred (protein) ALAEAVAAAAEAAAEAAKKNEVTKPIAEKLEEISKKAKELAKEAKENPELKEKAEKEAEKLREELKKLREEAKKLIAEKKAEEAAKA,not found
7,d4r5_design_ppi_292_dldesign_0_cycle0_af2pred (protein) MKAKETAKALREAVKAAQEAVKAKGEEVKPEMSKLLEEAASSDAEETKKIAEEIKKKAKEVKEEKKKEEE,not found
8,d4r5_design_ppi_73_dldesign_0_cycle0_af2pred (protein) MKAVEELKERAKRRLKEAEEKHKENPLKGAAQAYAAAEYVKNFAEAAAKKYPEYKEELLAAGKEYAKELEEKAKEFEEEAKKLA,not found
9,d4r5_design_ppi_205_dldesign_0_cycle1_af2pred (protein) GEEEAKKAKEKAKKEAKELTDLVDEVAALSGAEAARAYAEKRAKNLVEKAAKEGPEAEKAAKEAAEKILKRAEEIAKAEA,not found
10,d4r5_design_ppi_320_dldesign_0_cycle1_af2pred (protein) ATPEEQKKESDYFKEVQKLAKEKAEAAAADPEAKQLALNLPLAAADPEEGKKVAAQVDKRLAALKAAKAAAAA,not found
11,d4r5_design_ppi_284_dldesign_0_cycle1_af2pred (protein) AAAEVQAKLEAAAKKAEELAKDPALKEAAEAAAKALTAAKSLPPEEAAPALVATNNALQDARFEATEKAFK,not found
12,d4r5_design_ppi_197_dldesign_0_cycle1_af2pred (protein) GKVEKEVKAAAEKAKKLVEEAKKLAESGDKETAKEGMKLAEEALKLAREAGKKAKKAGVKEELVKELEKLAEEAIEVRLDGLEVLAK,not found
13,d4r5_design_ppi_305_dldesign_0_cycle1_af2pred (protein) KEKEMKKEVKKALEEAKKAAEEAIKSGDVKKLKEAAVKAQEAATVAKYIASKAKDKEVKKEAKKAAKEALELAKKVAEEAKKAE,not found
14,d4r5_design_ppi_307_dldesign_0_cycle1_af2pred (protein) GAREKAREESEKIRKELREKKKEAVAYVEAYLKKKAEANPEYAAEYEAKAEKVRNGGSGTATKALKEVKAEEAAEAAAKAAAA,not found
15,d4r5_design_ppi_186_dldesign_0_cycle0_af2pred (protein) LEEVKEKAKEILEKAEKEMKAAKKVSEVNEIRRKGLKELAELGKSSSPEGKKIAYEKREELIEAAGEAMAKKL,not found
16,d4r5_design_ppi_337_dldesign_0_cycle0_af2pred (protein) SHYEKAREYVKKAIKALKEGKEKEAKEYAKKAAEEIAKTDAEKAREIAKEMRKGVKEVGAGKVGGEMVALIQEARAEAAARNS,not found
17,d4r5_design_ppi_266_dldesign_0_cycle0_af2pred (protein) HMLKKLALEKAKEALEKAKEGLKLAKEGKLEEAAKKLQEARELKAEALSLGKKEKSIKKIIEEKAKEVKKIIKEAQKEAKKKK,not found
18,d4r5_design_ppi_147_dldesign_0_cycle0_af2pred (protein) SITERAKLAAEATRAAHRAEAAAKELIKLGGDKKEAEKLRKEAKKALEKAEEAAAKPEKLEELKKETEKAKKIAEEAKKELEELKK,not found
19,d4r5_design_ppi_153_dldesign_0_cycle0_af2pred (protein) LLEEVKKLSEEALKLAKEAKETGSEELREKAREKAKEALELGKKDPEALKIASEATQKMLEIWAEGKAKKNK,not found

row,Binder,binding in a display sort
1,d4r5_design_ppi_332_dldesign_0_cycle1_af2pred (protein) DVEALVAEAVALIAGDPADAPAARAAAEAAAAALLDATLDDPAAVALLEALAAAAAANPHMADVAATLAKALATAKKIVADQKEATS,not found
2,d4r5_design_ppi_288_dldesign_0_cycle0_af2pred (protein) MTKAENAAKILEYAAEADALGDKETAKKLRELAKKAREATAEEAKKLAKEAEKLLKEAEEKKEKEEKEEKEKKEEEEKK,not found
3,d4r5_design_ppi_66_dldesign_0_cycle1_af2pred (protein) GAAEEAAKKAKEEADKAIEAAKKGEKEGAEALLKAAKKLAEAAQKALEAAAEYPEKREEFLKLAKELRKAAKEAEEKAKAEIEAKKKA,not found
4,d4r5_design_ppi_300_dldesign_0_cycle0_af2pred (protein) SEVEEKAKKLVKEAAESTPEEAKKKGREVVELAKEHPEVAPVAAKAADEAAEVAKKKDKEVYIILAKTSAQLDAIAA,not found
5,d4r5_design_ppi_343_dldesign_0_cycle1_af2pred (protein) GEEEEKKKKLNELQDEAAEAIGEVYLEAKKTGELELAKEVSKKVRKALKDPEEAKKAIEEAKKEAKKLKKKL,not found
6,d4r5_design_ppi_122_dldesign_0_cycle1_af2pred (protein) DAEKIAKADKLMEEAKKLAATGKKRKEALEKYKEAAALYAEVDPALAKEAIAKGQEALSEGRENEAEKRLK,not found
7,d4r5_design_ppi_266_dldesign_0_cycle1_af2pred (protein) GEEAKKALELAKKAVEEAKRGLALAKAGKLEEAAKELQKARELMAEALALGKKNPEVLEEVKKLAKEVKELIREAMEEAKKHR,not found
8,d4r5_design_ppi_239_dldesign_0_cycle0_af2pred (protein) MGKELQKLADEANKKAKAIAKTLKENLKLAKELSPELAKEAEAAKKALAAARLTFADDLEKGKEELKAVEKDVEALKAKIEKAAA,not found
9,d4r5_design_ppi_142_dldesign_0_cycle0_af2pred (protein) MEEKRLEALKSQVEHAGEAAEKYGKELGEEEVKKARELKEKALKASAEEARELLKELRKFGKELKKKVEAKKAA,not found
10,d4r5_design_ppi_255_dldesign_0_cycle0_af2pred (protein) SEVEETKKKLAEASAELSELAAEADANPALAAAGKLAREALKKARELGKEGEENPEKALELYKKALEYAEKALKEVKALIEKAK,not found
11,d4r5_design_ppi_307_dldesign_0_cycle0_af2pred (protein) SAEKKAREESEKLREELRKKKEEAIARVKAYLAEKAKKDPSKAAEYEAKAKEVEAGGSGTATAALKEVKAEEAAEAAAKAAAA,not found
12,d4r5_design_ppi_53_dldesign_0_cycle0_af2pred (protein) MKEKQEEARNDAIIESAKMAGAKNPEIGKLLKKATELTLENEEGKEEAKKLIEEVAKKGEEDTAKKLEKAVEALVKKKKEEEKKKK,not found
13,d4r5_design_ppi_185_dldesign_0_cycle1_af2pred (protein) NEEALKKALEEAKKLVEEAGKKAGPEVQEKADRLIKVSERKRKLDPEAGALQGIFGAKGLEPDIDKELAKKIIEAFKKALELA,not found
14,d4r5_design_ppi_292_dldesign_0_cycle1_af2pred (protein) SMAKELSEALREAVRAAREAVETRGEEVKEEMVELVYKAFDSDLEETKKIAEEIKRRAEEAREERRRRLE,not found
15,d4r5_design_ppi_302_dldesign_0_cycle0_af2pred (protein) SEAEKLYAEALQYANIAKSAYEVNKEAGKEEYKEAKKYVEKLKEVDPEKGEEAEKEVEEKKAEAEKEYEKK,not found
16,d4r5_design_ppi_64_dldesign_0_cycle1_af2pred (protein) AAAGTATAETIVNLREAEHILKLLEKNKNIPKEQAEVFIKDSEEIIKEVEEALKKGLVSKELAEKALEAAKKALEAAKKAYKK,not found
17,d4r5_design_ppi_63_dldesign_0_cycle1_af2pred (protein) SLAEEAEKKLKEYAALRIEAGDLSEEEAKKTFKEIAKEAKELAKKLEADPNAKEVAKKAKKLAGAAESAAKAIEKA,not found
18,d4r5_design_ppi_305_dldesign_0_cycle0_af2pred (protein) MEEKLKKEVEEALKKAEKAAKEAKASGDVKALKEAAMKANEAAAEARAYAAKSKDKETKKFAEEAAKKALELAKETVEAAKKAA,not found
19,d4r5_design_ppi_48_dldesign_0_cycle1_af2pred (protein) KAEELLKKGEELMEEGINSENKEEGEKKVKEGAVYYKEGLIEKNPEEPVSEQVKKAKEIYEKYEKELKEKHEKK,not found
